Test systems include KIT-autoinhibited; KIT; LATS1; LATS2; LCK; LIMK1; LIMK2; LRRK2(G2019S).
Conditions in all cases: Compound Concentration (nM):1000
In another assay the test system is T1, LKB1.
T1 construct: gene STK11

Another assay concerns T2, LOK.
T2 construct: gene STK10
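Note: KINOMEscan scanMAX binding as percent activity remaining versus control; lower means stronger binding.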

In the case of `C/C(Nc1ccc(S(N)(=O)=O)cc1)=C1/C(=O)Nc2ccccc21` [GW335962X], the “Percent Control” value was 28% in the assay on KIT-autoinhibited; 99% in the assay with KIT; 100% with LATS1; 83% in the assay with LATS2; 91% in the assay with LCK; 100% with LIMK1. The “Percent Control” value is 94% in the assay on LIMK2, 86% in the assay with LKB1, 79% with LOK and 47% with LRRK2(G2019S).
In the case of `COc1cccc(-c2c[nH]c3c(N/N=C/c4ccncc4)ncnc23)c1` [GW814408X], the “Percent Control” value in the assay with KIT-autoinhibited is 38%; in the assay with KIT it was 5%; in the assay with LATS1, 100%; in the assay with LATS2, 89%; in the assay with LCK it was 7.5%; with LIMK1 it was 100%. The “Percent Control” value is 84% in the assay with LIMK2, 88% with LKB1, 100% in the assay with LOK and 89% in the assay on LRRK2(G2019S).
Regarding `COc1cc(C=NNc2ncnc3c2cnn3-c2ccccc2)ccc1O` [GW513184X], the “Percent Control” value in the assay with KIT-autoinhibited was 100%; in the assay on KIT it was 42%; with LATS1, 90%; in the assay on LATS2, 100%; in the assay on LCK, 34%; in the assay on LIMK1, 100%. Further, the “Percent Control” value with LIMK2 was 100%; with LKB1 it was 69%; in the assay with LOK, 100%; in the assay with LRRK2(G2019S), 100%.
With `Cl.O=C(Nc1ccc(Oc2ccc3[nH]c(NC(=O)c4ccccc4)nc3c2)cc1)Nc1cc(C(F)(F)F)ccc1F` [GW709042A], the “Percent Control” value in the assay on KIT-autoinhibited is 86%; in the assay with KIT, 1.4%; in the assay on LATS1 it was 98%; with LATS2, 85%; in the assay on LCK, 50%; in the assay on LIMK1 it was 95%. In addition, the “Percent Control” value is 93% with LIMK2, 100% with LKB1, 1% in the assay on LOK and 68% with LRRK2(G2019S).
With `COC(=O)Nc1nc2ccc(Oc3ccc(NC(=O)Nc4cc(C(F)(F)F)ccc4F)cc3)cc2s1.Cl` [GW693917A], the “Percent Control” value was 87% in the assay on KIT-autoinhibited; 0.5% in the assay on KIT; 100% in the assay with LATS1; 80% in the assay with LATS2; 2.2% in the assay on LCK; 43% in the assay on LIMK1. Also, the “Percent Control” value in the assay with LIMK2 is 62%; in the assay with LKB1, 100%; in the assay on LOK, 0.6%; with LRRK2(G2019S), 74%.
As to `COc1ccc2c(-c3ccnc(Nc4cccc(OC(F)(F)F)c4)n3)cnn2n1` [GW810372X], the “Percent Control” value is 81% in the assay on KIT-autoinhibited; 86% in the assay with KIT; 100% in the assay on LATS1; 91% with LATS2; 100% in the assay with LCK; 94% in the assay with LIMK1. Besides, the “Percent Control” value was 100% in the assay on LIMK2, 100% with LKB1, 100% in the assay on LOK and 86% with LRRK2(G2019S).
For `CCS(=O)(=O)c1ccc(OC)c(Nc2ncc(-c3cccc(F)c3)o2)c1` [GW621970X], the “Percent Control” value was 14% with KIT-autoinhibited; 13% with KIT; 94% in the assay with LATS1; 100% in the assay on LATS2; 25% in the assay with LCK; 100% with LIMK1. The “Percent Control” value in the assay with LIMK2, in the assay with LKB1, in the assay with LOK and in the assay with LRRK2(G2019S) was 100% throughout.
In the case of `COc1ccccc1-c1cc(/C=C2\C(=O)Nc3ncc(Br)cc32)cc(Br)c1O` [GW442130X], the “Percent Control” value in the assay on KIT-autoinhibited was 100%; in the assay with KIT, 70%; with LATS1, 100%; in the assay with LATS2, 100%; in the assay on LCK, 100%; with LIMK1 it was 100%. Further, the “Percent Control” value with LIMK2 was 100%; with LKB1, 73%; with LOK, 100%; in the assay with LRRK2(G2019S), 93%.
As to `COc1ccc2[nH]c3c4[nH]c5ccc(OC)cc5c4c4c(c3c2c1)C(=O)NC4=O` [GW296115X], the “Percent Control” value in the assay with KIT-autoinhibited was 72%; in the assay on KIT, 24%; in the assay with LATS1, 100%; in the assay with LATS2, 43%; in the assay with LCK, 85%; in the assay on LIMK1, 91%. Also, the “Percent Control” value in the assay on LIMK2 was 81%; in the assay with LKB1, 99%; in the assay with LOK, 88%; in the assay on LRRK2(G2019S), 2.6%.
`NS(=O)(=O)c1ccc(N/N=C2\C(=O)Nc3ccc(C(=O)NCc4ccncc4)cc32)cc1` [GW300657X]: the “Percent Control” value with KIT-autoinhibited is 99%; with KIT it was 87%; in the assay with LATS1, 100%; in the assay with LATS2, 67%; in the assay with LCK it was 100%; in the assay on LIMK1 it was 100%. In addition, the “Percent Control” value in the assay on LIMK2 is 90%; with LKB1, 100%; with LOK, 100%; with LRRK2(G2019S), 89%.
`COc1cc(N2CCN(C(C)C)CC2)ccc1Nc1nc(Nc2ccc(F)cc2C(=O)NC[C@@H](O)CO)c2cc[nH]c2n1` [GSK1392956A]: the “Percent Control” value in the assay with KIT-autoinhibited is 100%; in the assay on KIT, 100%; in the assay on LATS1, 100%; with LATS2 it was 95%; in the assay with LCK it was 100%; in the assay with LIMK1, 92%. Further, the “Percent Control” value is 75% in the assay on LIMK2, 81% with LKB1, 100% in the assay with LOK and 5.4% in the assay with LRRK2(G2019S).
With `COc1ccc(COc2ccc(Cc3cnc(N)nc3N)cc2OC)cc1` [GW632580X], the “Percent Control” value with KIT-autoinhibited is 91%; in the assay with KIT, 95%; with LATS1, 100%; with LATS2, 100%; in the assay on LCK, 87%; in the assay on LIMK1, 79%. Also, the “Percent Control” value in the assay on LIMK2 was 91%; in the assay with LKB1 it was 100%; in the assay with LOK it was 88%; in the assay on LRRK2(G2019S), 95%.
As for `COc1cc(/C=N/Nc2ncnc3[nH]ncc23)ccc1O` [GW578748X], the “Percent Control” value was 57% with KIT-autoinhibited; 56% in the assay on KIT; 100% in the assay with LATS1; 52% in the assay with LATS2; 42% in the assay on LCK; 100% with LIMK1. Also, the “Percent Control” value was 100% with LIMK2, 100% in the assay on LKB1, 100% in the assay with LOK and 49% in the assay on LRRK2(G2019S).
For the molecule `NS(=O)(=O)c1ccc(N/N=C2\C(=O)Nc3ccc(Cl)cc32)cc1` [GW280670X], the “Percent Control” value with KIT-autoinhibited was 42%; in the assay with KIT, 90%; in the assay on LATS1, 100%; in the assay on LATS2, 98%; with LCK it was 96%; in the assay on LIMK1 it was 100%. Moreover, the “Percent Control” value is 100% with LIMK2, 100% in the assay on LKB1, 100% with LOK and 70% in the assay with LRRK2(G2019S).
Take `CN(C)c1cc2c(Nc3ccc4c(cnn4Cc4ccccc4)c3)ncnc2cn1` [GW282974X]: the “Percent Control” value with KIT-autoinhibited was 100%; in the assay with KIT it was 100%; in the assay on LATS1, 100%; in the assay on LATS2 it was 65%; in the assay with LCK, 77%; with LIMK1 it was 100%. For the same molecule, the “Percent Control” value is 100% in the assay with LKB1, 20% in the assay with LOK and 93% with LRRK2(G2019S).
On to `CC1=C(C(=O)Nc2ccc3[nH]ncc3c2)C(c2ccc(Cl)c(Cl)c2)CC(=O)N1` (stereo not drawn) [GSK299115A], for which the “Percent Control” value with KIT-autoinhibited was 100%; with KIT, 100%; in the assay on LATS1 it was 60%; in the assay with LATS2, 1.5%; in the assay on LCK, 80%; with LIMK1, 94%. Also, the “Percent Control” value in the assay with LIMK2 was 63%; in the assay with LKB1, 100%; with LOK, 71%; in the assay with LRRK2(G2019S) it was 100%.

For the origin of these results see PMC7826789 (International Journal of Molecular Sciences, 2021).
